Screening data deposited in PubChem BioAssay by National Center for Advancing Translational Sciences (NCATS).
Pf growth 48h = P. falciparum growth inhibition at 48 hours (one generation); P. falciparum luciferase growth in erythrocytes, 48 h; Potency, µM (titrated, usually from 28.7 µM), for the others: top-dose activity change, negative = inhibition, actives largely listed as inhibitors; actives 5.9% (n = 310,000); AID 504832; further: on the % scale 0 is the no-effect control and ±100 the full control effect
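A one-generation exposure of luciferase-tagged malaria parasites in RPMI 1640/Albumax erythrocyte culture, 37 C and 5% CO2. Inhibition is inferred from decreased luminescence after adding detection reagent.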
AmpC inh detg = inhibitors of E. coli AmpC beta-lactamase with detergent; AmpC hydrolysis of nitrocefin, absorbance 480 nm, 0.01% Triton; actives 0.041% (n = 370,000); P00811; Potency, µM (highest dose often 114 µM), inactives show at the highest dose activity change, negative = inhibition, actives largely listed as inhibitors;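 further: 0% = no-compound wells and -100% = no-enzyme wells; nearly all actives have a fitted effect of over 25% in size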
Target sequence (P00811 whole entry, looked up): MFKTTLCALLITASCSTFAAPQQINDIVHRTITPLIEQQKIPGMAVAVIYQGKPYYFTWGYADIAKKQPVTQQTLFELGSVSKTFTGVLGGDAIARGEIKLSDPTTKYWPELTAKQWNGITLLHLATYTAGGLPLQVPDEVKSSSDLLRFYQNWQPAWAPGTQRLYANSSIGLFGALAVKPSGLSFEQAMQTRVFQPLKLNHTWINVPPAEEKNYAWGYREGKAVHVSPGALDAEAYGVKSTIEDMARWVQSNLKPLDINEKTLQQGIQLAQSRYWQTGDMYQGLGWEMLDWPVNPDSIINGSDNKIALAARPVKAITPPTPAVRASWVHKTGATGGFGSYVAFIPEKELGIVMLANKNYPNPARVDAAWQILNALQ
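20 mM phosphate pH 7.0 + 0.01% (detergent screen) or 0.0001% Triton X-100; 5.3 nM AmpC reagent; cpd preinc 15 min RT; nitrocefin (800 uM stock) to start; A480 q20 s × 4 min; Activity was normalised to no-enzyme and no-compound control wells.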
SARS PLpro yeast = SARS-CoV PLP inhibition in yeast. S. cerevisiae expressing SARS-CoV PLpro, growth rescue. actives 0.19% (n = 330,000). Potency, µM (top dose mostly 32.9 µM), without a hit: at the top dose activity, positive = growth rescue, most hits filed as activators; calls by dose curve; further: 0% is about no effect; nearly all actives have a fitted effect of over 55% in size
AmpC inh no detg = blocks E. coli AmpC beta-lactamase in detergent-free assay; P00811; AmpC nitrocefin hydrolysis, absorbance 480 nm, 0.0001% Triton; Potency, µM (doses to about 57.1 µM), for the others: at the highest dose activity change, negative = inhibition, actives largely listed as inhibitors; actives 0.52% (n = 330,000); AID 485341;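 further: plate controls were no compound for no effect and no enzyme for full effect; nearly all actives have a fitted effect of over 20% in size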
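20 mM phosphate pH 7.0 + 0.01% (detergent screen) or 0.0001% Triton X-100; 5.3 nM AmpC reagent; cpd preinc 15 min RT; nitrocefin (800 uM stock) to start; A480 q20 s × 4 min; Activity was normalised to no-enzyme and no-compound control wells.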
Pf growth 96h = P. falciparum growth inhibition at 96 hour, primary screen for plastid delayed-death inhibitors; Potency, µM (top dose mostly 28.7 µM), for inactives: top-dose activity change, negative = inhibition, usual class: inhibitors; P. falciparum luciferase reporter growth, 96 h; actives 6.9% (n = 320,000); further: on the % scale 0 is the no-effect control and ±100 the full control effect
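Plates of compound plus infected erythrocytes (2% hematocrit, 0.05% parasitemia final) incubate 96 hours, 37 C, 5% CO2. Detection reagent added; reduced luminescence from the parasites' luciferase reporter flags inhibition.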
Sm TGR inh = blocks Schistosoma mansoni thioredoxin glutathione reductase; Q962Y6; purified TGR, DTNB reduction, TNB absorbance 405 nm; Potency, µM (series often up to 114 µM), inactives show top-dose activity change, negative = inhibition, most hits filed as inhibitors; actives 3% (n = 360,000); AID 485364; further: on the % scale 0 is the no-effect control and ±100 the full control effect; nearly all actives have a fitted effect of over 60% in size
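TGR 20 nM + NADPH 100 uM (dispensed conc.), cpd preinc 15 min RT; start with NADPH (500 uM addition) then DTNB (15 mM addition). Kinetic TNB absorbance, 405 nm filter. Four-parameter Hill fit across titration.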
Starred values were filed as active, the others as inactive; ? = inconclusive; nt = no result shown; [ ] = another dose, or the depositor's remark. This is a sample that favours compounds with a hit; in the whole collection about 12% have one here. Unless noted, the call rests on the fitted dose curve; in most records, active means well fitted curve in the direction sought with a large enough effect; inconclusive means small, poorly fitted or top-dose-only effect, or another doubt; inactive means no such curve, though single readings can be large; an effect the other way counts as inactive or inconclusive. Potency means the concentration at half of the fitted maximal effect.

SMILES	Pf growth 48h	AmpC inh detg	SARS PLpro yeast	AmpC inh no detg	Pf growth 96h	Sm TGR inh
Cc1cccc(OCC(=O)N(Cc2cccc(Cl)c2)Cc2ccco2)c1C	nt	22.2%	nt	nt	nt	-1.3%
O=C1NC(=O)N(c2ccccc2)C(=O)/C1=C/c1coc2ccc(O)cc2c1=O	-6.2%	-13.5%	-0.1%	-24.9%	51.3%	0.0%
COc1ccccc1Cn1c(=S)[nH]c2cc(C(=O)N3CCN(c4ccccc4OC)CC3)ccc2c1=O	0.9%	3.2%	5.2%	-4.5%	5.6%	4.3%
CC1Oc2ccccc2N(CC(=O)Nc2ccc3c(c2)OCCO3)C1=O (stereo not given)	46.2%	-16.8%	1.1%	-30.1%	11.7µM*	0.3%
O=c1cc(CN2CCN(C/C=C/c3ccccc3)CC2)c2cc(O)c(-c3ccccc3)cc2o1	0.928µM*	-7.0%	-21.8%	-46.6%	1.04µM*	-3.6%
CC1CCN(S(=O)(=O)c2ccc(NC(=O)C3CSC4(C)CCC(=O)N34)cc2)CC1 (stereo not given)	-18.8%	?	-3.9%	14.1µM*	?	-6.0%
Cc1ccc(SC(=O)c2c(C)noc2-c2cc(C)on2)cc1	5.3%	2.2%	-2.1%	-7.6%	-3.7%	7.94µM*
COc1ccc(N2CCC(CNC(=S)Nc3cc(C)ccc3C)C2)cc1 (stereo not given)	?	5.4%	-2.2%	-30.2%	?	-19.1%
COc1ccccc1N1CCN(C(=O)c2ccc3c(c2)N(Cc2ccccc2)C(=O)c2ccccc2S3(=O)=O)CC1	nt	-5.6%	nt	nt	nt	3.6%
O=C1CN(C(=O)c2ccc(Br)o2)C(c2ccccc2)c2cc(Br)ccc2N1 (stereo not given)	nt	1.9%	-6.0%	2.8%	5.86µM*	-5.4%
COc1ccc(NC(=O)C2CCCN(c3nnc(C)c4c(C)n(-c5ccccc5)nc34)C2)cc1Cl (stereo not given)	nt	-1.0%	nt	nt	nt	-6.5%
CCOc1ccccc1CNCc1ccc(F)cc1	5.6%	-7.1%	3.1%	-20.4%	18.6%	2.2%
O=C(O)c1cccc(-c2nc(-c3ccccc3C(F)(F)F)no2)c1	4.15µM*	nt	nt	nt	?	nt
Cc1ccc(C)c(COc2coc(CN3CCN(C(=O)c4ccco4)CC3)cc2=O)c1	11.7µM*	0.0%	-13.8%	71.9%	?	-18.5%
Cc1ccc(S(=O)(=O)N(C)C)cc1NC(=S)N1CCN(Cc2ccc3c(c2)OCO3)CC1	18.2%	-12.2%	-0.8%	51.3%	21.6%	-1.2%
O=C(NCCCn1ccnc1)c1cc2nc(-c3ccc(Br)cc3)cc(C(F)(F)F)n2n1	?	3.4%	-3.9%	173.8%	4.15µM*	-5.6%
CCOC(=O)c1c(NC(=O)CN2C(=O)NC3(CCC(C)CC3)C2=O)sc(C(=O)N(C)C)c1C (stereo not given)	?	-13.8%	1.5%	5.8%	?	-2.3%
CCCC(=O)N(Cc1cccnc1)c1nc2c(OC)ccc(Cl)c2s1	?	0.9%	26.2%	-15.2%	11.7µM*	0.1%
COc1ccc(/C=N/OCC(=O)N=Nc2c(O)[nH]c3ccc(Br)cc23)cc1	-14.9%	?	-4.2%	1µM*	?	-1.4%
CC1CCN(CC2CCN(C(=O)NCc3ccccc3)CC2)CC1	nt	-6.0%	nt	nt	nt	5.8%
Cc1ccc(C)c(SCC(=O)Nc2ccc(C)c(S(=O)(=O)N3CCOCC3)c2)c1	?	4.2%	-2.5%	-21.4%	?	44.7µM*
Cc1cc(C)cc(N(C(=O)c2csnn2)C(C(=O)NC2CCCCC2)c2ccccn2)c1 (stereo not given)	?	-1.2%	-2.1%	43.9%	-1.0%	1.2%
CCOc1cc(-c2ccc3c(c2)OCO3)cc(=O)c2c(C)oc(C)c12	?	?	-0.1%	-22.9%	26.3%	35.5µM*
N/C(=N\OC(=O)Cc1ccc([N+](=O)[O-])cc1)c1cccc(Br)c1	-1.7%	-5.1%	-1.4%	-58.0%	?	-6.7%
CCOc1cc(C(=O)NCC(c2ccc(N(C)C)cc2)N2CCOCC2)cc(OCC)c1OCC (stereo not given)	nt	8.2%	nt	nt	nt	6.6%
SMILES	Pf growth 48h	AmpC inh detg	SARS PLpro yeast	AmpC inh no detg	Pf growth 96h	Sm TGR inh
O=C(CSc1nnc(-c2ccccc2)o1)c1cccc([N+](=O)[O-])c1	nt	-0.3%	nt	nt	nt	-6.1%
O=C(CSc1nc2ccccc2c(=O)n1CC1CCCCC1)N1CCOCC1	9.28µM*	-12.5%	0.3%	144.4%	13.1µM*	-13.6%
C=CCN(CC=C)CC(O)Cn1c2ccccc2c2ccccc21 (stereo not given)	5.86µM*	3.1%	3.7%	34.6%	?	14.3%
Cc1cccc(N/N=C/c2ccc(O)c(O)c2O)c1	?	-6.0%	-0.9%	?	8.3%	7.08µM*
O=[N+]([O-])c1cc(-c2nc(-c3ccccc3)no2)ccc1N1CCOCC1	nt	10.8%	nt	nt	nt	-0.6%
Cc1cc(=O)oc2c3c(cc(OCC(=O)NCC(=O)O)c12)OC(C)(C)CC3	-6.6%	11.9%	1.8%	0.0%	11.0%	9.4%
COc1ccccc1NC(=O)N(Cc1ccc2c(c1)OCO2)Cc1nc2ccccc2c(=O)[nH]1	?	9.7%	-4.0%	-17.1%	?	0.0%
COc1ccc(-c2nn(-c3ccccc3)cc2C(=O)N2CCN(S(=O)(=O)c3ccccc3C#N)CC2)cc1	?	0.0%	-1.1%	19.9%	9.28µM*	-1.4%
COc1c2c(cc3oc(CO[C@@H]4O[C@H](CO)[C@@H](O)[C@H](O)[C@H]4O)cc(=O)c13)O[C@H](C(C)(C)O)C2	nt	nt	4.7%	-10.1%	nt	nt
CCc1ccccc1NC(=O)Cn1nnc(-c2nc(-c3ccc(C)cc3)no2)c1N	nt	2.4%	nt	nt	nt	10.1%
CCCC(=O)NC(c1ccc(C(C)C)cc1)c1ccc2cccnc2c1O (stereo not given)	1.47µM*	?	?	-14.5%	14.7µM*	8.9%
Cc1nn2c(=O)cc(COC(=O)c3ccc(NC(=O)COc4ccc(Cl)cc4)cc3)nc2s1	nt	5.1%	nt	nt	nt	6.5%
CCc1ccccc1NC(=O)c1nnn(Cc2ccc(Cl)cc2)c1N	nt	19.5%	nt	nt	nt	11.3%
COc1ccc(-c2nnc3ccc(SCC(=O)Nc4nc5ccccc5s4)nn23)cc1OC	8.28µM*	?	15.9%	-14.4%	?	-7.7%
COc1ccc(OC)c(CN2CCN(C(=O)c3cc4ccccc4cc3O)CC2)c1	4.65µM*	5.3%	4.8%	112.4%	2.33µM*	6.6%
CCOc1ccc(Nc2cc(C)c(C#N)c3nc4ccccc4n23)cc1	nt	12.1%	nt	nt	nt	1.7%
CC1CCCN(C(=O)C(=O)c2cn(CC(=O)N3CCCCCC3)c3ccccc23)C1 (stereo not given)	?	-1.2%	nt	87.1%	11.7µM*	-10.7%
Cc1ccccc1OCC(=O)Nc1ccc(N2CCOCC2)cc1N1CCOCC1	9.28µM*	-7.3%	1.6%[6.58 µM]	168.1%	?	-20.1%
COc1ccc(C(=O)NCCNC(C)=O)cc1S(=O)(=O)NCc1ccc(Cl)cc1	-5.2%	-10.0%	3.8%	-18.1%	0.0%	-13.0%
